Consider 14 compounds from PubChem BioAssay.

Assay [1] is described as follows: inhibitors of TNFa-induced NFkB p65 translocation, primary screen, imaging, HUVEC, MLSMR starter and 10KST1 sets (AID 438;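 active = inhibition above 20% together with a positive visual image hit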;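 also: compound added about 3h40 before a 20 min TNFalpha stimulation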;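 as to inhibition: signal is the nuclear over cytoplasmic p65 intensity ratio per well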). The note with it: HUVEC TNFa-induced p65 nuclear translocation; cell count: measured here: nuclei count (cytotoxicity indicator), at 2.08 µM; inhibition: at 2 µM, stronger effect = higher value, 0% TNFa-plus-vehicle, 100% no-TNFa wells.
The nature of assay [2]: inhibitors of mutant huntingtin aggregation, primary screen, imaging, exon1htt(103Q)mCFP cells, high-content imaging (AID 483;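 active = visual image review flags a hit and inhibition of aggregation exceeds 20%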;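 also: compound exposure lasted 3 days before fixation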;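 as to nuclei count: percent of the per-plate median nuclei count of sample wells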). The note with it: exon1htt(103Q)mCFP cell line, aggregate imaging, at 2 µM; inhibition of aggregation: stronger effect = higher value; nuclei count: measured here: cell count, toxicity.
The nature of assay [3]: inhibitors of E-selectin induction by TNFa, primary screen, imaging, HUVEC, immunofluorescence, MLSMR starter and 10KST1 sets (AID 487;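 active = visually confirmed hit in the image check and inhibition above 20%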;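 as to inhibition: signal is fraction of cell area covered by stained E-selectin grains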;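 as to nuclei count: 100% = median nuclei count of all wells on the same plate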). The note with it: HUVEC TNFalpha-induced E-selectin immunofluorescence imaging, at 2 µM; inhibition: stronger effect = higher value; nuclei count: measured here: cell number, toxicity.
For assay [4], the target named is Voltage-gated potassium channel subunit beta-2 (Rattus norvegicus) (UniProt P62483). The assay is described as follows: KvBeta enzyme negative modulators, primary screen, biochemical, NADPH fluorescence (AID 622;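 active = fluorescence slope higher than the sample average by over 3 SD, cut at about -0.22 in these data, passing the limit was not always enough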;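 also: slope of raw intensity against log time taken from 70 to 1610 s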). The note with it: recombinant KvBeta, 4-cyanobenzaldehyde reduction, at 10 µM, stronger effect = higher value.
The target is the same in assay [5]. The assay is described as follows: KvBeta positive modulators, primary screen, biochemical, NADPH fluorescence (AID 623;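 active = NADPH fluorescence slope more negative than the mean of all samples by about 3 SD, 99.7% confidence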;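 also: fluorescence intensity change per second fitted from 20 to 320 s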). Particulars: Recombinant KvBeta, NADPH fluorescence decrease slope, 10 min; at 10 µM; stronger effect = lower value.
In assay [6] the target is Alpha-2C adrenergic receptor (Homo sapiens) (UniProt P18825). The assay can be described thus: modulators of alpha2C/GIRK thallium flux, primary screen, cell-based, HEK293 alpha2C/GIRK1/2 (AID 624;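 active = fluorescence slope after compound addition differing from the mean of all screened samples at 99.7% confidence, in either direction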;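 also: slope of fluorescence ratio to pre-addition baseline per second over 15 to 24 s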). Particulars: thallium flux BTC fluorescence, at 10 µM, actives lie on both sides.
Assay [7] in a line: inhibitors of Sendai virus-induced IRF3 signaling, primary screen, TLR/RLR signaling modifier project, cell-based, Sendai virus stimulus, luciferase, 10K MLSCN set (AID 602276;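 active = inhibition at or above 50% at 10 µM; inactive = inhibition below 50%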;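 also: firefly luciferase from ISG56 promoter only with Renilla not read in this screen; 0% = Sendai virus plus DMSO and 100% = medium plus DMSO without virus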). The note with it: HEK293 RL24 IRF3 luciferase reporter, at 10 µM, stronger effect = higher value. Background: Reporter assays use an easily measured gene product as a stand-in for the process of interest.
Assay [8] is described as follows: inhibitors of poly I:C-induced TLR3 signaling, primary screen, cell-based, poly I:C stimulus, luciferase, 10K MLSCN set (AID 602277). Particulars: HEK293-TLR3 RL24 IRF3 luciferase reporter, at 10 µM, stronger effect = higher value.

The source made the active and inactive calls.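 The calls were made as follows, unless noted: active = inhibition of the reporter signal at or above 50%; inactive = inhibition below 50%.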

Voltage-gated potassium channel subunit beta-2 (Rattus norvegicus), sequence (P62483 whole entry, looked up): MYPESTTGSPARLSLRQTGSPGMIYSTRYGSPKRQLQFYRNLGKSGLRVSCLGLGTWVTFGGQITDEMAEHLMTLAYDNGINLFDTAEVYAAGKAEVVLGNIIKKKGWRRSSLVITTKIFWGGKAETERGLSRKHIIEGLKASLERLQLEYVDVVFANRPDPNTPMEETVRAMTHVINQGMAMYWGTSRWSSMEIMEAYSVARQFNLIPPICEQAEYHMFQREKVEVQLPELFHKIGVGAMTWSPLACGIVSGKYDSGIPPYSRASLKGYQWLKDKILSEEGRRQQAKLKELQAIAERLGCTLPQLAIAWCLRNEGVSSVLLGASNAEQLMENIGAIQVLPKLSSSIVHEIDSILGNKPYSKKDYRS
Alpha-2C adrenergic receptor (Homo sapiens), sequence (P18825 whole entry, looked up): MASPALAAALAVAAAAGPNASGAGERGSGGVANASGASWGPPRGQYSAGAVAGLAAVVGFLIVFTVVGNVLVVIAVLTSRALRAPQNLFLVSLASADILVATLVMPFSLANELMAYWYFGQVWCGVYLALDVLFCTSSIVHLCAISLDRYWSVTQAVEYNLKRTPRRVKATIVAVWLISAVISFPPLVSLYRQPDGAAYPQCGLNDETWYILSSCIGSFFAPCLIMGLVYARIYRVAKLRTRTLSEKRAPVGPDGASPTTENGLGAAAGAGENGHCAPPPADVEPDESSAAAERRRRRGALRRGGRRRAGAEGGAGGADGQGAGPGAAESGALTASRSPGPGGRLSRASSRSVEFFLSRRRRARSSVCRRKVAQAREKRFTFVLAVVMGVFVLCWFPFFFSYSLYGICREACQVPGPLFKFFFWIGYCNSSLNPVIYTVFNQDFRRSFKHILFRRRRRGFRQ

On to `CCc1[nH]nc2c1C(c1cccc(OC(=O)N3CCOCC3)c1)C(C#N)=C(N)O2` (centres undefined), for which, in assay [1], the cell count came out at 393. For the same compound, the inhibition in assay [1] was -20.5% (inactive); in assay [3], 9.4% (inactive); in assay [7] it was 20.6% (inactive); in assay [8], 22.7% (inactive). Besides, the inhibition of aggregation in assay [2] is -8.9% (inactive). The nuclei count in assay [2] is 98.5%; in assay [3], 87.2%. Besides, the fluorescence slope in assay [4] is -0.563 (inactive). Besides, the NADPH fluorescence slope in assay [5] is -2e-05 (inactive). The slope in assay [6] was 0.00573 (inactive).

Turning to `Cc1c(NC(=O)Cn2nc(C(=O)O)c3ccccc3c2=O)c(=O)n(-c2ccccc2)n1C`, the cell count in assay [1] turned out to be 521. For the same compound, the inhibition in assay [1] was -10.8% (inactive); in assay [3], -148% (inactive); in assay [7], -13.8% (inactive); in assay [8] it was -13.3% (inactive). For the same compound, the inhibition of aggregation in assay [2] is -2.1% (inactive). Further, the nuclei count in assay [2] worked out at 93.8%; in assay [3], 111%. The fluorescence slope in assay [4] is -0.541 (inactive). Moreover, the NADPH fluorescence slope in assay [5] was 3.3e-05 (inactive). In addition, the slope in assay [6] is 0.00605 (inactive).

In the case of `CCC(CC)C(=O)NCCc1cc2ccc(C)cc2[nH]c1=O`, the cell count in assay [1] came to 643. For the same compound, the inhibition is 0.5% (inactive) in assay [1], -15.4% (inactive) in assay [3], 14.3% (inactive) in assay [7] and 26.1% (inactive) in assay [8]. Besides, in assay [2], the inhibition of aggregation was 3% (inactive). In addition, the values for the nuclei count in assay [2] and in assay [3] were 117% and 111%, respectively. The fluorescence slope in assay [4] was -0.556 (inactive). The NADPH fluorescence slope in assay [5] is -3.5e-05 (inactive). Also, the slope in assay [6] is 0.00557 (inactive).

On to `CCCc1cc(=O)[nH]c(Nc2ccc(OC)c(Cl)c2)n1`, for which the cell count in assay [1] came out at 238. For the same compound, the inhibition in assay [1] is -0.8% (inactive); in assay [3], 25.7% (inactive); in assay [7] it was -1.81% (inactive); in assay [8], 46.2% (inactive). In assay [2], the inhibition of aggregation was 17.6% (inactive). Further, the nuclei count in assay [2] worked out at 88.1%; in assay [3], 70.9%. Also, the fluorescence slope in assay [4] was -0.478 (inactive). For the same compound, in assay [5], the NADPH fluorescence slope was -8.5e-06 (inactive). Further, the slope in assay [6] was 0.00603 (inactive).

Turning to `Nc1nc(NCc2ccco2)nn1-c1ccccc1`, the cell count in assay [1] came to 335. Moreover, the inhibition is -14.2% (inactive) in assay [1], 5.3% (inactive) in assay [3], 7.08% (inactive) in assay [7] and -10.7% (inactive) in assay [8]. Also, in assay [2], the inhibition of aggregation is -22.2% (inactive). Moreover, the nuclei count came out at 112% in assay [2] and 93.7% in assay [3]. Further, the fluorescence slope in assay [4] is -0.402 (inactive). Further, in assay [5], the NADPH fluorescence slope is -8.1e-05 (inactive). In assay [6], the slope is 0.00567 (inactive).

With `COc1ccc(NC(=O)CSc2nc3c(c(=O)n2-c2ccc(F)cc2)SCC3)cc1`, in assay [1], the cell count turned out to be 596. In addition, the inhibition in assay [1] is -5.8% (inactive); in assay [3], -11.9% (inactive); in assay [7], 17.1% (inactive); in assay [8] it was 26.3% (inactive). In addition, the inhibition of aggregation in assay [2] was 20% (inactive). Besides, the nuclei count in assay [2] was found to be 53.8%; in assay [3], 91.5%. In assay [4], the fluorescence slope is -0.541 (inactive). Besides, in assay [5], the NADPH fluorescence slope was -1.7e-05 (inactive). The slope in assay [6] is 0.00814 (inactive).

Take `CN(CCc1ccccn1)c1ncnc2[nH]ncc12`: the cell count in assay [1] is 591. Besides, the inhibition in assay [1] was 8.1% (inactive); in assay [3], 55.8% (active); in assay [7], -24.6% (inactive); in assay [8], -53.4% (inactive). Also, in assay [2], the inhibition of aggregation is -1.4% (inactive). Moreover, the figures for the nuclei count in assay [2] and in assay [3] were 71.8% and 63.8%, respectively. Moreover, the fluorescence slope in assay [4] was -0.325 (inactive). Also, the NADPH fluorescence slope in assay [5] was -3.6e-05 (inactive). The slope in assay [6] was 0.0053 (inactive).

For the compound `COc1ccc(C(c2nnnn2C2CCCC2)N2CCC(C)CC2)c(OC)c1` (centres undefined), the cell count in assay [1] was found to be 584. Further, the inhibition in assay [1] is -7.1% (inactive); in assay [3] it was -5.7% (inactive); in assay [7] it was 2.52% (inactive); in assay [8] it was 3.27% (inactive). The inhibition of aggregation in assay [2] was -6.5% (inactive). The nuclei count in assay [2] was determined as 102%; in assay [3] it was 109%. Further, in assay [4], the fluorescence slope was -0.571 (inactive). In assay [5], the NADPH fluorescence slope was 1.2e-05 (inactive). In assay [6], the slope was 0.005 (inactive).

As for `CCOC(=O)c1c(NC(=O)c2cccs2)sc(C)c1C`, in assay [1], the cell count amounted to 396. Further, the inhibition in assay [1] is -6% (inactive); in assay [3], -107% (inactive); in assay [7], 12.5% (inactive); in assay [8], 2.83% (inactive). In assay [2], the inhibition of aggregation was -20% (inactive). Further, the nuclei count was determined as 102% in assay [2] and 125% in assay [3]. Further, the fluorescence slope in assay [4] is -0.307 (inactive). Besides, the NADPH fluorescence slope in assay [5] was 1.4e-05 (inactive). The slope in assay [6] was 0.00436 (inactive).

Regarding `COc1ccc(Oc2c(C)oc3cc(OC(=O)N4CCOCC4)ccc3c2=O)cc1`, in assay [1], the cell count was 770. Further, the inhibition was -4.9% (inactive) in assay [1], -28.1% (inactive) in assay [3], 3.22% (inactive) in assay [7] and -6.73% (inactive) in assay [8]. In addition, the inhibition of aggregation in assay [2] is 11.1% (inactive). For the same compound, the figures for the nuclei count in assay [2] and in assay [3] were 95.2% and 112%, respectively. Moreover, the fluorescence slope in assay [4] is -0.402 (inactive). Moreover, in assay [5], the NADPH fluorescence slope is 2.6e-05 (inactive). Besides, in assay [6], the slope was 0.00567 (inactive).

Turning to `CCOC(=O)N1CCC(NC(=O)c2cnn3ccccc23)CC1`, in assay [1], the cell count was determined as 761. Also, the inhibition was 7.4% (inactive) in assay [1], -67% (inactive) in assay [3], -3.54% (inactive) in assay [7] and 9.82% (inactive) in assay [8]. Moreover, the inhibition of aggregation in assay [2] was -3.3% (inactive). For the same compound, the nuclei count in assay [2] worked out at 88.5%; in assay [3], 113%. The fluorescence slope in assay [4] was -0.589 (inactive). Moreover, in assay [5], the NADPH fluorescence slope is 4.8e-07 (inactive). Moreover, in assay [6], the slope is 0.0078 (inactive).

Regarding `CCOC(=O)c1[nH]c(CSc2nnc(-c3ccc(OC)cc3)o2)c(C(=O)OCC)c1C`, the cell count in assay [1] was found to be 609. Moreover, the inhibition in assay [1] is 1.4% (inactive); in assay [3] it was -39.2% (inactive); in assay [7], 7.64% (inactive); in assay [8] it was 24.1% (inactive). Further, the inhibition of aggregation in assay [2] was -12.6% (inactive). The values for the nuclei count in assay [2] and in assay [3] were 124% and 119%, respectively. Moreover, in assay [4], the fluorescence slope was -0.304 (inactive). Besides, in assay [5], the NADPH fluorescence slope is -5.8e-05 (inactive). Moreover, the slope in assay [6] is 0.00625 (inactive).

`CCn1cc(C(=O)NCCCOC)c(=O)c2cc(S(=O)(=O)N(C)C3CCCCC3)ccc21`: the cell count in assay [1] is 559. For the same compound, the inhibition in assay [1] was -15.1% (inactive); in assay [3], -38.4% (inactive); in assay [7], 6.58% (inactive); in assay [8], 28.2% (inactive). For the same compound, the inhibition of aggregation in assay [2] was 18.2% (inactive). The nuclei count came out at 74.5% in assay [2] and 100% in assay [3]. Also, the fluorescence slope in assay [4] is -0.678 (inactive). The NADPH fluorescence slope in assay [5] was 5.7e-06 (inactive). Besides, the slope in assay [6] is 0.00665 (inactive).

With `CCCCCn1c(N2CCN(Cc3ccccc3)CC2)nc2c1c(=O)[nH]c(=O)n2C`, the cell count in assay [1] came to 675. In addition, the inhibition in assay [1] is 1.9% (inactive); in assay [3], -13.6% (inactive); in assay [7], 14.2% (inactive); in assay [8] it was 16.8% (inactive). Further, the inhibition of aggregation in assay [2] is -11.5% (inactive). The nuclei count in assay [2] turned out to be 101%; in assay [3], 107%. The fluorescence slope in assay [4] was -0.625 (inactive). For the same compound, the NADPH fluorescence slope in assay [5] is -2.8e-05 (inactive). In addition, in assay [6], the slope is 0.0038 (inactive).

A word on the inhibition: it is the change of the read-out against control, counted positive when it falls.
